Potency and affinity values are given separately. Activity calls are given as the source filed them. No rule for the calls is given here.
Biological target: Large T antigen (Simian virus 40) (UniProt P03070)
Assay: SV40 large T antigen ATPase inhibitors, SAR follow-up, biochemical, ADP-Hunter detection, purified TAg, synthesized compounds, set 3 (AID 485288)
Conditions: ADP-Hunter fluorescence; series mostly up to 100 µM

Sequence of Large T antigen (Simian virus 40) (P03070 whole entry, looked up): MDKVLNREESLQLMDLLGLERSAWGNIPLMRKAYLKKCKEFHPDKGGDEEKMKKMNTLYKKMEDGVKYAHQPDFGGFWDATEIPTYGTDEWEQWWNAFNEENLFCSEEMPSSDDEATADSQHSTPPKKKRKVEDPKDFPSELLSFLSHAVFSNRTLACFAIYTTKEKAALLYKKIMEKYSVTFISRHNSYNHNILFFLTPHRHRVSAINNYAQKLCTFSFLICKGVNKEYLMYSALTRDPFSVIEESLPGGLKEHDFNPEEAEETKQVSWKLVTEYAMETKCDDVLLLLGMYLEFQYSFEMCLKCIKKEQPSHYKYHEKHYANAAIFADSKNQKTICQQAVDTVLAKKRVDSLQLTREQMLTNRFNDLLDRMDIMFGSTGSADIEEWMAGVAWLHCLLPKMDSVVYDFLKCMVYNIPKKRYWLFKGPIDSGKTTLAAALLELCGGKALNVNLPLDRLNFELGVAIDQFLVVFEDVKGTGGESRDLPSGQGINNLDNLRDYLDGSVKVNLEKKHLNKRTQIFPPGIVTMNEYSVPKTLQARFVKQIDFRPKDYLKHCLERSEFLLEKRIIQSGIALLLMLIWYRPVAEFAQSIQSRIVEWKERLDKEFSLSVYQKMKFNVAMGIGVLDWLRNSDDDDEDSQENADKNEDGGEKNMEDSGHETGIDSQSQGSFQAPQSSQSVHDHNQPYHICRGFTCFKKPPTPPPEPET

outcome, inactive:
Cc1ccc(-n2nnnc2C(C)(C)N2CCCCC2)cc1
CC(C)(c1nnnn1-c1ccc(Cl)cc1)N1CCN(C(=O)c2ccco2)CC1
Oc1ccccc1Cc1ccccc1O
CC(C)(c1ccc(O)cc1)c1ccc(Cl)cc1
CC(=O)c1cc(C(C)(C)c2ccc(O)cc2)cc(C(C)=O)c1O
Cc1ccccc1-n1nnnc1C(C)(C)N1CCCC1
CC(C)(c1nnnn1-c1ccccc1)N1CCOCC1
FC(F)(c1nnnn1-c1ccccc1)c1nnc2ccccn12
Oc1ccc(Cl)cc1Cc1cc(Cl)ccc1O

— PubChem BioAssay AID485288 (Southern Research Specialized Biocontainment Screening …, 2010)
